Compound activity (PubChem)
MITF TRPM1 inh – reduces MITF-dependent TRPM1 promoter luciferase signal. inhibition, % at 12.5 µM. 330,000 tested, 0.83% active. SK-MEL-5 TRPM1 promoter luciferase, 24 h;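 active = mean inhibition across replicates of 60% or more, whatever share of single replicates reaches that level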
KKLEB cytotox – CF airway cell cytotoxicity counter-screen. KKLEB CF airway cells viability, ATPlite luminescence, overnight; hits give low values; cells stimulated with P. aeruginosa culture filtrate. activity change (cytotoxicity), % at 5 µM. 360,000 tested, 0.36% active. AID 602141;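 active = corrected activity change at or below -50% at 5 µM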
Peg3 promoter – reduces Peg3 promoter-driven luciferase expression in HeLa; HeLa PEG-Prom luciferase reporter, luminescence, overnight; 360,000 tested, 1.7% active; inhibition, % at 20 µM;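 active = inhibition of at least 50% at 20 µM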
CF NFkB inh – cystic fibrosis NF-kB activation inhibition; KKLEB NF-kB-GFP reporter, PAF-induced, GFP fluorescence overnight; inhibition, % at 5 µM; 360,000 tested, 0.86% active; AID 588850;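 active = at least 50% inhibition at 5 µM, scaled per plate between neutral and stimulator controls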;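 note: PAF is a Pseudomonas aeruginosa culture filtrate used as stimulus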
ABHD5-PLIN5 inh – blocks binding of human ABHD5 to perilipin-5; Q00G26+Q8WTS1; Split G. princeps luciferase complementation, luminescence, 4 h; inhibition, % at 4 µM; 360,000 tested, 0.78% active;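 active = inhibition above the mean inhibition across every tested compound plus 3 SD, cut at about 22% in these data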
HIF-2a block – inhibitors of HIF-2a; 786-0 RCC cells HIF-2a reporter, luciferase luminescence, overnight; 360,000 tested, 0.72% active; inhibition, % at 18.8 µM; AID 624352;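 active = inhibition of the luminescence signal of 40% or more relative to plate controls, in a single-dose primary screen at 18.75 µM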
Of the large screens only hits and unclear results are named; the others gave an inactive call. Only some compounds are listed: those with a hit (about 3.1% of all), similar ones and a draw of the others.

COC(=O)C1=C(C)N(Cc2ccc(C)cc2)C(=O)/C1=C\c1cc(OC)c(OC)c(OC)c1	HIF-2a block 50.9
COc1cccc(-c2cc3nc(-c4ccccc4)cc(N4CCN(C(=O)c5ccoc5)CC4)n3n2)c1	Peg3 promoter 72 (no result: MITF TRPM1 inh)
COc1ccc(CN([C@H](CO)CC(C)C)S(=O)(=O)N(Cc2ccccc2)[C@H](CO)CC(C)C)cc1	Peg3 promoter 82.9
O=C(CN1C(=O)NC2(CCc3ccccc32)C1=O)c1ccc(Cl)cc1 (centres undefined)	none
CCc1ccc(C2c3[nH]c4ccccc4c3CCN2C(=O)CNC(N)=O)cc1 (centres undefined)	none
COc1ccc(C(CCNCc2ccc(N(C)C)cc2)C(C)C)cc1 (centres undefined)	none
Cc1ccc(N2CC(C(=O)OCC(=O)c3ccc(C)c([N+](=O)[O-])c3)CC2=O)cc1 (centres undefined)	none
O=C(c1ccc(Cl)c(Cl)c1)N1CCC(=O)N(C(COCc2ccccc2)Cc2ccccc2)CC1 (centres undefined)	none
COc1ccccc1-c1ccc(/C=C2/C=C(C)OC2=O)o1	ABHD5-PLIN5 inh 22.6
COc1cc(OC)c2c(-c3ccccc3)cc(=O)oc2c1C(CCN1CCOCC1)c1ccc2c(c1)OCO2 (centres undefined)	none
CC1(C)Cc2c(c(N3CCOCC3)nc3snc(N)c23)CO1	Peg3 promoter 64.6
CCOc1ccc2nc(NC(=O)c3cccc(N4C(=O)CCC4=O)c3)sc2c1	none (no result: MITF TRPM1 inh)
Cc1cccc2sc(N(CCCN(C)C)C(=O)c3ccc(C(=O)c4ccccc4)cc3)nc12	Peg3 promoter 86
COC(=O)c1oc2ccccc2c1NC(=O)/C=C/C(=O)O	none
COc1ccc(/C=C/C(=O)c2ccccc2)cc1COc1ccc(F)cc1	ABHD5-PLIN5 inh 22
COc1ccc(NC(=O)c2ccc(S(=O)(=O)N3CCCC3)cc2)cc1OC	none
COc1ccc2cc1Oc1ccc(cc1)C[C@H]1c3c(cc4c(c3Oc3cc5c(cc3OC)CCN(C)[C@@H]5C2)OCO4)CCN1C	MITF TRPM1 inh 62.7, Peg3 promoter 86.9
c1ccc(-c2cn3nc(-c4ccccc4)sc3n2)cc1	KKLEB cytotox -60
CC(OC(=O)c1ccc([N+](=O)[O-])s1)C(=O)NC1CCCCC1C (centres undefined)	MITF TRPM1 inh 77.5
Cc1onc(-c2c(F)cccc2Cl)c1C(=O)Nc1sc2c(c1C(N)=O)CCC2	Peg3 promoter 51.9
COC(=O)[C@@]12CCCCN1[C@H](c1ccc(-c3cc(C(C)=O)cs3)cc1)[C@H]1C(=O)N(C)C(=O)[C@H]12	Peg3 promoter 73.5
CCOc1ccc(/C=N/NC(=O)c2[nH]c3ccc(C)cc3c2C)cc1	none
OC(CON=C1c2ccccc2-c2ccccc21)CN1CCNCC1 (centres undefined)	Peg3 promoter 57
COc1cc2c3nnc(-c4ccccc4)c-3cn(Cc3ccc(F)cc3)c2cc1OC	none
CC1(C(=O)NS(=O)(=O)c2cccc(C#N)c2)CCN1C(=O)CCc1ccccc1 (centres undefined)	none (no result: MITF TRPM1 inh)
CCOc1ccc(CN(C)c2nc(-c3cccnc3)nc3ccccc23)cc1OC	none
C/C(=N\Nc1ncnc2sc(C)c(C)c12)c1ccccn1	MITF TRPM1 inh 66.9, Peg3 promoter 83.9
COc1ccccc1-c1cc2nc(-c3ccccc3)cc(N3CCN(C(=O)c4ccoc4)CC3)n2n1	Peg3 promoter 81 (no result: MITF TRPM1 inh)
CC(=O)c1c(C(C)=O)c(C)n(-c2cccc([N+](=O)[O-])c2)c1C	none
Cc1cccn2c(=O)nc(SCC(=O)N3CCCCCC3)nc12	none
FC(F)(F)c1nnc2c(Sc3ccccc3)nc3ccc(Cl)cc3n12	MITF TRPM1 inh 81.9, KKLEB cytotox -89.6, Peg3 promoter 62.4, CF NFkB inh 96.1
O=C(Nc1nc(-c2nc3ccccc3s2)cs1)c1ccc(S(=O)(=O)N2CCOCC2)cc1	CF NFkB inh 55
COc1ccc(CSC(=N)N)cc1[N+](=O)[O-]	none
C=C(C)CNC(=S)N/N=C/c1ccco1	none
COc1cc(OC)c2c(-c3cccc(-c4sccc4C(C)=O)c3)cc(=O)oc2c1	CF NFkB inh 59.9
CC(=O)Nc1cccc(C(=O)N2CCN(S(=O)(=O)Cc3ccccc3)CC2)c1	none
CCOc1ccc(/C=C2\SC(=S)N(CCC(=O)N(CCO)c3ccccc3)C2=O)cc1	HIF-2a block 57
Cc1c(O)ccc(/C=N/Nc2nc(-c3cccnc3)nc3ccccc23)c1O	CF NFkB inh 61
Cc1ccc(S(=O)(=O)N(C)C)cc1NC(=O)c1cc(-c2ccncc2)nc2ccccc12	Peg3 promoter 51.6
CN(CC1CCCO1)S(=O)(=O)c1ccc(C(=O)Nc2ccccc2F)cc1 (centres undefined)	none
COc1ccc(C(=O)/C=C/c2cccc(OCc3ccccc3)c2)cc1CSCC(=O)O	Peg3 promoter 75
Cc1ccc(C2=NOC(=O)/C2=C\c2ccc(C)o2)cc1	HIF-2a block 42
COC(=O)c1[nH]c2ccccc2c1NC(=O)CN1CCN(C/C=C/c2ccccc2)CC1	none
O=C(CCCc1ccccc1)NCCc1ccccc1	none
CCOc1ccc(S(=O)(=O)N2CCC(C(=O)Nc3cc(S(C)(=O)=O)ccc3Cl)CC2)cc1	none (no result: MITF TRPM1 inh)
O=C1C=C(Nc2ccccc2)C(=O)c2ccccc21	CF NFkB inh 60
CC1CC(=O)C(C(C2=C(O)CC(C)CC2=O)c2ccccc2)=C(O)C1 (centres undefined)	ABHD5-PLIN5 inh 23
O=C(CCNS(=O)(=O)c1ccc(OC(F)(F)F)cc1)N1CCN(C/C=C/c2ccccc2)CC1	none
Cc1cccc2sc(N(CCN(C)C)C(=O)/C=C/c3cccs3)nc12	none
Cc1ccc(C(=O)/C=C/NNC(=O)c2ccccc2O)cc1	none
CCN1CCN(C(=O)c2cc(-c3ccco3)nc3ccccc23)CC1	none
COc1ccc(C2c3ccc4ccccc4c3Oc3ncn(CCO)c(=N)c32)cc1 (centres undefined)	MITF TRPM1 inh 77.5, Peg3 promoter 103.2
CCc1ccc(NC(=O)c2cnc(N3CCN(c4ccccn4)CC3)c3ccccc23)cc1	Peg3 promoter 65
COc1ccc(CN2C(=O)[C@H]3Cc4c([nH]c5ccccc45)C(C)(C)N3C2=O)cc1	none
CC(C)Oc1ccccc1OC1(C)CCN(Cc2ccc(OC(F)(F)F)cc2)C1 (centres undefined)	none (no result: MITF TRPM1 inh)
O=C(/C=C/c1ccc(Cl)c([N+](=O)[O-])c1)Nc1ccc(NC(=O)c2ccco2)cc1	Peg3 promoter 61
CC(C)C12NC(=O)NC(=O)N1CCS2 (centres undefined)	none
Cc1ccnc(NS(=O)(=O)c2ccc(NS(C)(=O)=O)cc2)n1	none
Cc1cc(NC(=O)c2ccc(S(=O)(=O)N3CCCC3)cc2)nc2c1c(=O)oc1ccccc12	KKLEB cytotox -54
COc1ccc(Nc2nc(OC)nc(OC)n2)cc1	none
